# Compounds with a hit are over-represented: about 27% of the library has one in this group of screens.
# CYP2C9 activ: increases human cytochrome P450 2C9 activity; activation factor at 5 µM; AID 1024; recombinant CYP2C9, luciferin-H conversion, luminescence; hits give high values; factor 1 = untreated enzyme, 0 = blocked; 96,000 compounds, 1.4% hits;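 active = activation factor of 2 or more for CYP2C9 at a 5 µM dose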;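 note: 0 = sulfaphenazole-blocked wells and 1 = vehicle-only wells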
# CYP2C19 inhib: blocks human cytochrome P450 2C19; P33261; CYP2C19 Supersomes, luciferin-H EGE luminescence, 30 min; inhibition, % at 5 µM; 96,000 compounds, 21% hits; AID 778;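 active = CYP2C19 inhibition above a set limit at 5 µM in the primary screen, cut at about 50% in these data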;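 note: plate controls were negative control wells for no effect and 2.5 mM tranylcypromine positive control for full effect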
# CYP2C9 inh: inhibitors of human CYP2C9. inhibition, % at 5 µM. CYP2C9 Supersomes, luciferin-H conversion, luminescence. 96,000 compounds, 20% hits. AID 777. P11712;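 active = blocking of liver enzyme CYP2C9 beyond about 50% at 5 µM, limit read from the data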
# CYP2C19 act: increases human CYP2C19 enzyme activity; recombinant CYP2C19, luciferin-H EGE luminescence; hits give high values; 0 = fully inhibited enzyme, 1 = untreated enzyme; activation factor at 5 µM; 96,000 tested, under 10 active;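 active = activation factor of at least 2 at 5 µM in the primary screen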;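 note: 0 = wells with 2.5 mM tranylcypromine and 1 = vehicle-only wells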
# sEH inh: soluble epoxide hydrolase (human) inhibition; P34913; recombinant human sEH enzymatic activity assay; inhibition, % at 2 µM; 91,000 compounds, 0.34% hits; AID 707; in the data active = inhibition above about 80%
# Target sequence (P34913 whole entry, looked up): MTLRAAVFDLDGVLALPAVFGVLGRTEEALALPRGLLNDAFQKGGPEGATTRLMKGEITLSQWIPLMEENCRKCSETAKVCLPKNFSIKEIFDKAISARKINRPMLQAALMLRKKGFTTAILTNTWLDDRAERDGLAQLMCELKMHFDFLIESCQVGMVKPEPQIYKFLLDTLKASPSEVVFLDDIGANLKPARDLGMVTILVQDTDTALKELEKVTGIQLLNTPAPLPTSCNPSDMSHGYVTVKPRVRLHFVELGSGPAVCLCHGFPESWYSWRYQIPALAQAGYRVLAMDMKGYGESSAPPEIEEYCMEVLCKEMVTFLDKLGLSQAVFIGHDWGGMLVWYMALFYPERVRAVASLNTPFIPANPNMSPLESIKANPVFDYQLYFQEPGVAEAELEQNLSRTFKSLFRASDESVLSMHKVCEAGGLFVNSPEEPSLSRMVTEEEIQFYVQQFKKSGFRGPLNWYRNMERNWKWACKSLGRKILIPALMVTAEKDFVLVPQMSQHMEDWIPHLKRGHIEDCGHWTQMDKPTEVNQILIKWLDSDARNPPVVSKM
# sEH act: increases human soluble epoxide hydrolase activity | P34913 | purified human sEH enzymatic activity, activator screen | activation, % at 2 µM | 91,000 compounds, 0.04% hits; in the data active = activation above about 37%
# Starred values were filed as active, the others as inactive; · = no result shown.
SMILES,CYP2C9 activ,CYP2C19 inhib,CYP2C9 inh,CYP2C19 act,sEH inh,sEH act
CCOc1cc(C2NC(=O)NC(O)(C(F)(F)F)C2C(=O)c2ccc(OC)cc2)ccc1O (centres undefined),0.9,11,8,0.9,7,-5
O=C(Cn1nc(-c2ccc(Cl)cc2)ccc1=O)N1CCN(c2ccccc2)CC1,0.5,25,52*,0.7,-8,8
CN1CCN(Cc2nc3c(c(=O)[nH]c(=O)n3C)n2Cc2c(F)cccc2Cl)CC1,1.1,-16,-11,1.2,·,·
COc1ccc(/C=C/C(=O)Oc2cccc(/C=N/NC(=O)COc3c(C)cccc3C)c2)cc1,0.5,0,49,1,3,-1
O=C1CN(C(=O)COC(=O)c2ccccc2NC(=O)c2ccco2)c2ccccc2N1,0.2,38,76*,0.6,3,-4
CC(C)(C)NC(=O)CSc1nnc(-c2ccccn2)n1-c1ccccc1,1,53*,1,0.5,·,·
Cc1ccc(-n2c(Cn3cnc4ccccc43)nnc2SCC(=O)O)cc1,·,·,·,·,2,-4
CCC(=O)NCCNc1nc2cc(C)c(C)cc2cc1C#N,0.3,50*,72*,0.5,8,-11
CCN(CC)S(=O)(=O)c1cccc(C(=O)NCC2CCCO2)c1 (centres undefined),1,-11,-3,1.1,5,-6
Cc1cc(/C=C(/C#N)c2nc3ccccc3[nH]2)c(C)n1-c1cccc([N+](=O)[O-])c1,0.2,40,81*,0.6,2,-3
CCN1C=C(Cc2ccc(OC)cc2)C2=C(C1)C(c1ccc(OC)cc1)C(C#N)=C(N)O2 (centres undefined),0.6,27,42,0.7,-2,4
CCN(CC)CCN(C(=O)Cn1nnc(-c2ccc(OC)c(OC)c2)n1)C(C(=O)NC1CCCC1)c1ccc(F)cc1 (centres undefined),1,25,3,0.8,-13,11
COc1cc2c(cc1OC)CN(C(=O)CSc1nnc(C)s1)CC2,0.8,8,15,0.9,-6,6
Cc1csc(-c2cnn(-c3ccccc3)c2NC(=O)c2cccc(C(F)(F)F)c2)n1,0.5,22,48,0.8,6,-6
CC(C)C[C@H](NC(=O)OC(C)(C)C)c1nnc(SCc2cccc(F)c2)o1,0.9,35,8,0.7,3,-3
CC(C)C1N=C(c2ccc3c(c2)OCO3)CC(c2ccccc2O)N1 (centres undefined),0.4,54*,61*,0.5,-23,20
C=CCSc1nnc(-c2nnc(SCC=C)n2-c2ccccc2)n1-c1ccccc1,0.6,32,36,0.7,2,2
CCOC(=O)Cc1csc(NC(=O)CSc2nc3sc(C(=O)O)c(C)c3c(=O)[nH]2)n1,0.2,11,84*,0.9,-12,13
O=C(CSc1ncc(-c2ccc(F)cc2)[nH]1)NCc1ccco1,0.8,44,18,0.6,3,-3
Cc1nc2ncnn2c(N2CCCC(C(=O)Nc3ccc4c(c3)CCC4)C2)c1C (centres undefined),0.3,48,66*,0.5,·,·
CCCS(=O)(=O)N1CCCC(C(=O)NCCCN2CCN(c3cccc(Cl)c3)CC2)C1 (centres undefined),0.9,-3,13,1,12,-14
COc1nc(C)nc(NC(=O)NS(=O)(=O)c2ccc(C)cc2)n1,1.2,0,-21,1,8,-5
CCCCNC(=O)C1CC(c2c(Cl)cccc2Cl)=NO1 (centres undefined),4.8*,27,-385,0.7,3,-2
COc1ccccc1N1CCN(C(=O)CN(c2ccccc2OC)S(=O)(=O)c2ccccc2)CC1,0.1,75*,90*,0.3,6,-8
Cc1c(C(=O)OCC2CCCO2)[nH]c2c1C(=O)CC(c1ccco1)C2 (centres undefined),0.1,69*,92*,0.3,10,-8
COCCn1c(C)cc(C(=O)CSc2n[nH]c(N)n2)c1C,1.9,8,-86,0.9,6,-4
COc1ccc(C(=O)N/C(=C\c2cccc3ccccc23)C(=O)NCCc2c[nH]c3ccccc23)cc1OC,0.3,50*,65*,0.5,0,6
COc1cc(OC)cc(C(=O)NC2CCN(Cc3nnnn3Cc3cccs3)CC2)c1,1.1,47,-13,0.5,-4,6
Nc1nc(CSc2ccccn2)nc(Nc2ccccc2)n1,0.5,55*,52*,0.4,-3,6
